HT1080 IDH1KD tx: toxicity to HT-1080 IDH1 knockdown cells (counter line); actives 2% (n = 360,000); HT-1080 IDH1 knockdown viability, ATP luminescence, 48 h; Potency, µM (highest dose often 46.1 µM), without a hit: top-dose activity, negative = toxicity, hits mostly cytotoxic;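 also: 0% = DMSO wells and -100% = cell-free medium wells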
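Luminescent ATP read-out (CellTiter-Glo, 10 min at room temperature) after 48 h compound exposure at 37 °C gave viability of IDH1-knockdown HT-1080 cells. Activity was normalised to DMSO and cell-free wells, then fitted as concentration-response curves.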
KB-V1 MDR tox: kills drug-selected multidrug resistant KB-V1 cells; Potency, µM (doses to about 46.1 µM), hits mostly cytotoxic; KB-V1 MDR cells viability, CellTiter-Glo, 72 h; actives 3.4% (n = 400,000); AID 1347076; also: % is scaled to controls: 0 for no effect and ±100 for the full control effect; nearly all actives have a fitted effect of over 60% in size
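Following 72 h at 37 degrees C with compound, KB-V1 cell viability was read by CellTiter-Glo luminescence, medium being phenol-red-free DMEM plus 10% FBS; concentration-response parameters came from normalized, curve-fitted qHTS data.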
HT1080NT lethal: kills 2HG-producing HT-1080-NT fibrosarcoma cells; HT-1080-NT fibrosarcoma viability, CellTiter-Glo ATP luminescence, 48 h; Potency, µM (highest dose often 46.1 µM), inactives show at the highest dose activity, negative = less viability, actives largely listed as cytotoxic; AID 686970; actives 1.6% (n = 360,000);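 also: NT is the 2HG producing partner of a matched IDH1 knockdown line; 0% = DMSO-treated cells and -100% = media-only wells without cells; nearly all actives have a fitted effect of over 55% in size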
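Compounds were tested in concentration-response format on HT-1080-NT cells for 48 hours at 37 degrees C. Cell viability came from CellTiter-Glo luminescence; curves were classified by r2, response magnitude and activity.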
KB-3-1 tox: KB-3-1 parental cell cytotoxicity. KB-3-1 viability, CellTiter-Glo ATP luminescence, 72 h. Potency, µM (series often up to 46.1 µM), hits mostly cytotoxic. actives 1.4% (n = 400,000); also: % is scaled to controls: 0 for no effect and ±100 for the full control effect; nearly all actives have a fitted effect of over 60% in size
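Here the drug-naive KB-3-1 line serves as comparator for MDR sub-line selectivity; cells received compound titrations, 72 h at 37 °C, then CellTiter-Glo readout.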
S2 tox: cell viability loss in ATXN counter-screen. AID 651635. actives 0.49% (n = 400,000). S2 cells (HEK-293 line with an ATXN2-luciferase reporter) viability, CellTiter-Fluor protease fluorescence, 24 h. Potency, µM (titrated, usually from 56.7 µM), usual class: cytotoxic; also: nearly all actives have a fitted effect of over 40% in size
ATXN2 expr inh: inhibitors of ATXN2 expression; HEK-293 ATXN2-luciferase reporter, luminescence, 24 h; Potency, µM (titrated, usually from 57 µM), for inactives: at the top dose activity change, negative = inhibition, usual class: inhibitors; actives 0.72% (n = 360,000); AID 1745845; also: % is scaled to controls: 0 for no effect and ±100 for the full control effect; nearly all actives have a fitted effect of over 55% in size
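ATXN2-luciferase reporter cells (luciferase flanked by upstream and downstream ATXN2 gene portions) were treated 24 h at 37 °C with compounds at up to 57 uM. SteadyGlo luminescence gave expression; GF-AFC fluorescence gave viability.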
Numbers without * were called inactive; i = inactive; ? = inconclusive; · = no result shown; [ ] = dose if it differs, or a comment. Only some compounds are listed: those with a hit (about 6.2% of all), similar ones and a draw of the others. Calls follow the shape of the dose curve; as a rule, active = well fitted curve in the direction sought with a large enough effect; inconclusive = small, poorly fitted or top-dose-only effect, or another doubt; inactive = no such curve, though single readings can be large; an effect the other way counts as inactive or inconclusive. Potency is read from the fitted curve at half-maximal effect.

SMILES	HT1080 IDH1KD tx	KB-V1 MDR tox	HT1080NT lethal	KB-3-1 tox	S2 tox	ATXN2 expr inh
O=C(COc1ccc(F)cc1)N1c2ccccc2CCc2ccccc21	1%	i	-1%	i	?	·
O=C(Nc1ccc(-c2ccccc2)cc1)Nc1nnc(-c2ccncc2)s1	·	i	·	?	·	·
O=C(CCNS(=O)(=O)c1ccccc1F)N1CCN(S(=O)(=O)c2cccc(F)c2)CC1	-7%	i	-2%	i	i	5%
CCN1C(=O)c2cccc3c(S(=O)(=O)N(C)C)ccc1c23	-16%	13µM*	-5%	i	·	·
C[C@H]1C[C@H]2[C@@H]3CCC4=CC(=O)C=C[C@]4(C)[C@H]3C(=O)C[C@]2(C)[C@@]1(O)C(=O)CO	·	·	·	·	i	0%
CN1CCN(c2ccc([N+](=O)[O-])cc2C(=O)c2ccc(Br)cc2)CC1	15µM*	4.1µM*	13µM*	2.9µM*	?	-29%
O=C(C[C@@H]1C[C@@H]2c3cc(NS(=O)(=O)c4ccc(F)cc4)ccc3O[C@@H]2[C@H](CO)O1)NCc1ccc(Oc2ccccc2)cc1	?	i	?	i	?	-36%
CCc1c(-c2cccc(Br)c2)ncn1Cc1cccc(-c2ccccc2)c1	?	i	-93%	?	·	·
CCCNc1nc2c(c(=O)n(C)c(=O)n2C)n1CC(O)COc1ccccc1 (centres undefined)	·	9.2µM*	·	i	i	-2%
O=C(CSc1cccc[n+]1[O-])c1cc2ccccc2o1	16µM*	21µM*	7.3µM*	18µM*	i	64%
CCc1cccc(C)c1Nc1c(-c2ccsc2)nc2ncccn12	·	i	·	i	·	·
CCOC(=O)C1=C(C)NC(C)=C(C(=O)OCCNC(=O)c2cccnc2)C1c1cccc([N+](=O)[O-])c1 (centres undefined)	-14%	i	-9%	i	i	1%
CCN(CC)c1ccc(NC(=O)c2ccc3c(c2)OCO3)cc1	21µM*	?	?	?	?	4%
COCCNC(=O)c1cccc(OC2CCN(Cc3ccc(C(=O)OC)cc3)CC2)c1	0%	i	-1%	?	i	-23%
COCCOC(=O)C1=C(C)Nc2ncnn2C1c1ccccc1 (centres undefined)	-1%	i	?	i	i	2%
O=C(O)[C@H](O)[C@@H](O)[C@H](O[C@@H]1O[C@H](CO)[C@H](O)[C@H](O)[C@H]1O)[C@H](O)CO	·	·	·	·	i	5%
CC(C)C(NS(=O)(=O)c1cccc2cccnc12)C(=O)Nc1ccc(OC(F)(F)F)cc1 (centres undefined)	·	i	·	i	i	5%
COc1ccc(OC)c(CNc2nc3ccccc3n2CCN2CCCCC2)c1	?	4.1µM*	?	?	?	?
CC(C)N(C(=O)c1ccc2nc(-c3ccccc3)c(-c3ccccc3)nc2c1)C(C)C	-23%	23µM*	-18%	?	i	-15%
COc1ccc2c(c1)c1c(c(=O)n(-c3cccc(Cl)c3)c(=O)n1CC(=O)NCC1CCCO1)n2C (centres undefined)	·	i	·	i	i	-5%
CN(C(=S)NC(=O)Cc1ccccc1)c1ccccc1	18µM*	i	?	i	i	-11%
COc1ccccc1NC(=O)Cn1cnc2c(cnn2-c2ccc(C)c(C)c2)c1=O	-15%	13µM*	0%	i	i	-14%
O=C(Nc1ccc2ccccc2c1)Nc1nnc(C2CCCCC2)s1	·	?	·	i	·	·
Cc1c(C(=O)Nc2ccc3c(c2)OCCO3)oc2ccc(Br)cc12	1%	21µM*	-1%	i	i	33%
CCCCc1c(C)c2ccc(OC)c(/C(C)=N\O)c2oc1=O	7%	5.8µM*	8%	?	i	8%
SMILES	HT1080 IDH1KD tx	KB-V1 MDR tox	HT1080NT lethal	KB-3-1 tox	S2 tox	ATXN2 expr inh
CC(C)CCNC(=O)c1cccc(S(=O)(=O)N2CCc3ccccc32)c1	-26%	i	-4%	i	i	-9%
COC(=O)Nc1ccc(S(=O)(=O)N2CCCCC2)cc1	-24%	8.2µM*	-25%	?	i	2%
Cc1cc(C)c2c(CC(=O)NCc3ccco3)coc2c1	?	15µM*	?	?	i	2%
CCOc1cc(/C=C2/SC(=S)NC2=O)ccc1OC(=O)c1ccco1	?	i	12µM*	i	?	16%
Cc1cccc(NC(=O)CSCC(=O)Nc2ccccc2N2CCCC2)c1	-11%	?	-2%	i	?	-29%
CCCOc1ccc(Nc2cc(C)nc(C)n2)cc1	·	i	·	i	i	20%
CC(C)c1ccc(NC(=O)CSc2ncnc3c2sc2ccccc23)cc1	·	i	·	i	i	7%
O=S(=O)(c1ccccc1)N1CCC(O)(CSc2ccc(F)cc2)CC1	18µM*	?	-10%	?	?	?
COc1ccc(-c2nc3n(n2)C(c2ccccc2F)C(C(=O)Nc2cccnc2)=C(C)N3)cc1OC (centres undefined)	·	i	·	i	?	-7%
CC1(Br)C(Sc2ccccc2[N+](=O)[O-])=Nc2ccccc21 (centres undefined)	?	?	6.5µM*	?	?	-37%
COc1ccc(C(=O)N2CCN(S(=O)(=O)c3ccc(Cl)cc3)CC2)cc1OC	1%	15µM*	5%	i	i	-5%
CCCCOc1ncnc2c1[nH]c1ccc(F)cc12	-5%	6.5µM*	?	18µM*	i	-11%
Cc1ccc(-c2noc(C3CCN(C(=O)Nc4ccc(C#N)cc4)CC3)n2)o1	?	2.6µM*	-16%	?	i	-24%
CC(C)(C)N(Cc1ccccc1)C(=O)COC(=O)c1ccccc1SCC(=O)N1CCCC1	-1%	21µM*	-6%	i	i	3%
O=C(Nc1ccc2c(c1)OCCO2)C1CCN(S(=O)(=O)c2ccc3c(c2)OCCO3)CC1	5%	15µM*	27%	i	i	14%
COc1ccc(NC(=O)CSc2nc(-c3ccccc3)cc(-c3cc(OC)c(OC)c(OC)c3)c2C#N)c(OC)c1	·	i	·	i	i	3%
Oc1ccc(N=Nc2ccc3c(c2)OCCO3)c2cccnc12	1.3µM*	?	?	?	10µM*	?
O=C1CC(c2ccc(O)cc2)Oc2cc(O)cc(O)c21 (centres undefined)	13%	i	-11%	i	i	23%

Assay outcomes as filed in PubChem.
